# From PubChem BioAssay AID1159580 (chemical genetic matrix, 2015)
# About 2,000 (36%) of roughly 5,500 compounds were called active. Another 18% or so got no clear call; they are omitted. The list shows a part of the results. Unmarked numbers belong to inactive results. Rule as the data show it: active = normalized growth mostly below about 0.91 (no sharp cut-off); inconclusive = no clear call, values can overlap the other calls; inactive = mostly above about 0.92.
# Assay: chemical genetic growth profiling, strain panel (AID 1159580);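 also: tested at 20 µM; growth read once vehicle control cultures reached saturation at 30 °C; 1 = growth at the plate median or of vehicle wells; lower values mean less growth of the strain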
# Conditions: growth OD
smiles,measurement,setting,value
O=C(O)C(O)C(O)C(=O)O (configuration not stated),normalized growth,"S. cerevisiae deletion strains, locus YJR075W, strain HOC1, hits give low values",0.993
same,normalized growth,"S. cerevisiae deletion strains, locus YKL009W, strain mrt4, hits give low values",0.985
same,normalized growth,"S. cerevisiae deletion strains, locus YKL068W, hits give low values",0.98
same,normalized growth,"S. cerevisiae deletion strains, locus YKL085W, strain MDH1 (second series), hits give low values",0.986
same,normalized growth,"S. cerevisiae deletion strains, locus YKL085W, strain MDH1, hits give low values",0.986
same,normalized growth,"S. cerevisiae deletion strains, locus YKL160W, strain elf1, hits give low values",1.01
same,normalized growth,"S. cerevisiae deletion strains, locus YKL190W, strain CNB1, hits give low values",0.978
same,normalized growth,"S. cerevisiae deletion strains, locus YKR001C, strain vps1, hits give low values",0.983
same,normalized growth,"S. cerevisiae deletion strains, locus YKR026C, strain gcn3, hits give low values",1.01
same,normalized growth,"S. cerevisiae deletion strains, locus YKR091W, strain srl3, hits give low values",1
same,normalized growth,"S. cerevisiae deletion strains, locus YLL001W, strain dnm1, hits give low values",0.992
same,normalized growth,"S. cerevisiae deletion strains, locus YLL026W, hits give low values",0.972
same,normalized growth,"S. cerevisiae deletion strains, locus YLL041C, strain sdh2, hits give low values",0.994
same,normalized growth,"S. cerevisiae deletion strains, locus YLR027C, strain aat2, hits give low values",0.999
same,normalized growth,"S. cerevisiae deletion strains, locus YLR039C, strain RIC1, hits give low values",0.961
same,normalized growth,"S. cerevisiae deletion strains, locus YLR058C, strain SHM2, hits give low values",0.976
same,normalized growth,"S. cerevisiae deletion strains, locus YLR102C, strain apc9, hits give low values",0.988
same,normalized growth,"S. cerevisiae deletion strains, locus YLR113W, strain HOG1, hits give low values",0.938
same,normalized growth,"S. cerevisiae deletion strains, locus YLR221C, strain rsa3, hits give low values",0.986
same,normalized growth,"S. cerevisiae deletion strains, locus YLR258W, strain gsy2, hits give low values",0.998
same,normalized growth,"S. cerevisiae deletion strains, locus YLR262C, strain YPT6 (second series), hits give low values",1.01
same,normalized growth,"S. cerevisiae deletion strains, locus YLR262C, strain YPT6, hits give low values",0.934
same,normalized growth,"S. cerevisiae deletion strains, locus YLR268W, strain sec22, hits give low values",0.971
same,normalized growth,"S. cerevisiae deletion strains, locus YLR320W, strain mms22, hits give low values",1
same,normalized growth,"S. cerevisiae deletion strains, locus YLR330W, strain CHS5, hits give low values",0.991
same,normalized growth,"S. cerevisiae deletion strains, locus YLR342W, strain FKS1 (second series), hits give low values",1.03
same,normalized growth,"S. cerevisiae deletion strains, locus YLR342W, strain FKS1, hits give low values",0.997
same,normalized growth,"S. cerevisiae deletion strains, locus YLR357W, strain rsc2, hits give low values",0.966
same,normalized growth,"S. cerevisiae deletion strains, locus YLR370C, strain arc18, hits give low values",1
same,normalized growth,"S. cerevisiae deletion strains, locus YLR371W, strain rom2, hits give low values",0.997
same,normalized growth,"S. cerevisiae deletion strains, locus YLR384C, strain iki3, hits give low values",0.988
same,normalized growth,"S. cerevisiae deletion strains, locus YLR418C, strain cdc73, hits give low values",0.986
same,normalized growth,"S. cerevisiae deletion strains, locus YML016C, strain PPZ1, hits give low values",0.992
same,normalized growth,"S. cerevisiae deletion strains, locus YML032C, strain rad52, hits give low values",1
same,normalized growth,"S. cerevisiae deletion strains, locus YML120C, strain ndi1, hits give low values",0.998
same,normalized growth,"S. cerevisiae deletion strains, locus YML124C, strain tub3, hits give low values",0.997
same,normalized growth,"S. cerevisiae deletion strains, locus YMR058W, strain fet3, hits give low values",1.01
same,normalized growth,"S. cerevisiae deletion strains, locus YMR078C, strain ctf18, hits give low values",0.984
same,normalized growth,"S. cerevisiae deletion strains, locus YMR125W, strain sto1, hits give low values",0.987
same,normalized growth,"S. cerevisiae deletion strains, locus YMR129W, hits give low values",0.995
same,normalized growth,"S. cerevisiae deletion strains, locus YMR205C, strain PFK2, hits give low values",0.981
same,normalized growth,"S. cerevisiae deletion strains, locus YMR223W, strain ubp8, hits give low values",1
same,normalized growth,"S. cerevisiae deletion strains, locus YMR231W, strain pep5, hits give low values",1
same,normalized growth,"S. cerevisiae deletion strains, locus YMR263W, strain SAP30, hits give low values",0.976
same,normalized growth,"S. cerevisiae deletion strains, locus YMR307W, strain GAS1, hits give low values",0.921
same,normalized growth,"S. cerevisiae deletion strains, locus YNL067W, strain RPL9B, hits give low values",0.993
same,normalized growth,"S. cerevisiae deletion strains, locus YNL071W, strain lat1, hits give low values",0.987
same,normalized growth,"S. cerevisiae deletion strains, locus YNL128W, strain TEP1, hits give low values",0.981
same,normalized growth,"S. cerevisiae deletion strains, locus YNL153C, strain GIM3, hits give low values",0.979
same,normalized growth,"S. cerevisiae deletion strains, locus YNL183C, strain NPR1, hits give low values",0.919
same,normalized growth,"S. cerevisiae deletion strains, locus YNL209W, strain ssb2, hits give low values",1.02
same,normalized growth,"S. cerevisiae deletion strains, locus YNL233W, strain BNI4, hits give low values",0.986
same,normalized growth,"S. cerevisiae deletion strains, locus YNL248C, strain rpa49, hits give low values",0.994
same,normalized growth,"S. cerevisiae deletion strains, locus YNL250W, strain rad50, hits give low values",0.987
same,normalized growth,"S. cerevisiae deletion strains, locus YNL271C, strain bni1, hits give low values",0.992
same,normalized growth,"S. cerevisiae deletion strains, locus YNL298W, strain CLA4, hits give low values",0.988
same,normalized growth,"S. cerevisiae deletion strains, locus YNL307C, strain MCK1, hits give low values",0.991
same,normalized growth,"S. cerevisiae deletion strains, locus YNL322C, strain KRE1 (second series), hits give low values",0.985
same,normalized growth,"S. cerevisiae deletion strains, locus YNL322C, strain KRE1, hits give low values",0.99
same,normalized growth,"S. cerevisiae deletion strains, locus YNR049C, strain mso1, hits give low values",1
same,normalized growth,"S. cerevisiae deletion strains, locus YNR052C, strain pop2, hits give low values",0.991
same,normalized growth,"S. cerevisiae deletion strains, locus YOL006C, strain TOP1, hits give low values",0.97
same,normalized growth,"S. cerevisiae deletion strains, locus YOL012C, strain htz1",1.53
same,normalized growth,"S. cerevisiae deletion strains, locus YOL147C, strain pex11, hits give low values",0.987
same,normalized growth,"S. cerevisiae deletion strains, locus YOR001W, strain rrp6, hits give low values",0.991
same,normalized growth,"S. cerevisiae deletion strains, locus YOR061W, strain CKA2, hits give low values",0.959
same,normalized growth,"S. cerevisiae deletion strains, locus YOR069W, strain VPS5, hits give low values",0.997
same,normalized growth,"S. cerevisiae deletion strains, locus YOR070C, strain gyp1, hits give low values",0.984
same,normalized growth,"S. cerevisiae deletion strains, locus YOR080W, strain dia2, hits give low values",1
same,normalized growth,"S. cerevisiae deletion strains, locus YOR083W, strain WHI5, hits give low values",1.01
same,normalized growth,"S. cerevisiae deletion strains, locus YOR106W, strain vam3, hits give low values",0.994
same,normalized growth,"S. cerevisiae deletion strains, locus YOR136W, strain idh2, hits give low values",0.997
same,normalized growth,"S. cerevisiae deletion strains, locus YOR144C, strain elg1, hits give low values",0.986
same,normalized growth,"S. cerevisiae deletion strains, locus YOR184W, strain ser1, hits give low values",1.01
same,normalized growth,"S. cerevisiae deletion strains, locus YOR231W, strain MKK1, hits give low values",0.959
same,normalized growth,"S. cerevisiae deletion strains, locus YOR265W, strain rbl2, hits give low values",0.995
same,normalized growth,"S. cerevisiae deletion strains, locus YOR270C, strain vph1, hits give low values",0.979
same,normalized growth,"S. cerevisiae deletion strains, locus YOR290C, strain snf2, hits give low values",1.02
same,normalized growth,"S. cerevisiae deletion strains, locus YOR316C, strain cot1, hits give low values",0.98
same,normalized growth,"S. cerevisiae deletion strains, locus YPL051W, strain arl3, hits give low values",1.01
same,normalized growth,"S. cerevisiae deletion strains, locus YPL055C, strain LGE1, hits give low values",0.965
same,normalized growth,"S. cerevisiae deletion strains, locus YPL078C, strain atp4, hits give low values",0.999
same,normalized growth,"S. cerevisiae deletion strains, locus YPL106C, strain sse1, hits give low values",0.976
same,normalized growth,"S. cerevisiae deletion strains, locus YPL240C, strain hsp82, hits give low values",0.989
same,normalized growth,"S. cerevisiae deletion strains, locus YPL241C, strain CIN2, hits give low values",1.07 [resistant] (active)
same,normalized growth,"S. cerevisiae deletion strains, locus YPL256C, strain CLN2, hits give low values",0.943
same,normalized growth,"S. cerevisiae deletion strains, locus YPR119W, strain clb2, hits give low values",0.994
same,normalized growth,"S. cerevisiae deletion strains, locus YPR141C, strain kar3, hits give low values",0.97
same,normalized growth,"S. cerevisiae deletion strains, locus YPR163C, strain tif3, hits give low values",0.991
same,normalized growth,"S. cerevisiae deletion strains, locus YPR167C, strain met16, hits give low values",0.98
same,normalized growth,"S. cerevisiae deletion strains, strain wtn01, hits give low values",0.997
same,normalized growth,"S. cerevisiae strains, strain wild type, hits give low values",0.996
